# Source: PubChem (National Center for Advancing Translational Sciences (NCATS))
# IL-1B inflam inh – blocks inflammasome-driven IL-1 beta release. 360,000 compounds, 4.7% hits. activity change, % at 57.5 µM. THP-1 LPS/ATP IL-1B secretion, AlphaLISA, 16 h; hits give low values; in the data active means activity change below about -50%; inconclusive means mostly about -30% to -49%
#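 Secreted IL-1B measured by AlphaLISA bead assay after 16 h compound exposure of THP-1 cells; compounds (final up to 57.5 uM) added 1 h before LPS (250 ng/mL) and ATP (1.25 mM) stimulation; lower signal means less secretion.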
# DT40 TDP1 CPT – growth inhibition of DT40 Tdp1-/-;hTDP1 cells with camptothecin (screen for TDP1 inhibitors) | chicken DT40 Tdp1-/-;hTDP1 cells + 20 nM CPT, ATP luminescence, 48 h | Potency, µM (series often up to 46.2 µM), usual class: inhibitors | 420,000 compounds, 12% hits; further: nearly all actives have a fitted effect of over 55% in size
#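 Chicken DT40 Tdp1-/- cells complemented with human TDP1, 400 cells/well, exposed to compounds plus 20 nM camptothecin for at least 48 h at 37 C; viability read as ATP content by CellTiter-Glo luminescence.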
# TDP1 cell noCPT – qHTS for Inhibitors of human tyrosyl-DNA phosphodiesterase 1 (TDP1): qHTS in cells in absence of CPT; DT40 Tdp1-/- hTDP1 cells, no CPT, ATP luminescence, 48 h; 420,000 compounds, 15% hits; AID 686978, 2013; Potency, µM (doses to about 46.2 µM), most hits filed as inhibitors; further: nearly all actives have a fitted effect of over 55% in size
#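 Chicken DT40 Tdp1-/- cells stably complemented with human TDP1 were seeded at 400 cells/well with DMSO in place of 20 nM camptothecin. After compound pinning, cells grew at least 48 hr at 37 °C; viability read by CellTiter-Glo luminescence.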
# HT1080 IDH1KD tx – kills HT-1080 cells with IDH1 knockdown | HT-1080 IDH1 knockdown viability, ATP luminescence, 48 h | Potency, µM (titrated, usually from 46.1 µM), hits mostly cytotoxic | 360,000 compounds, 2% hits | AID 686971
#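 HT-1080-IDH1KD cells (IDH1 knocked down), 750/well in RPMI with 5% FBS, treated with compound 48 h at 37 degrees C. Viability by CellTiter-Glo luminescence, normalised to DMSO and no-cell wells; concentration-response curves classed.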
# HT1080-NT tox – kills 2HG-producing HT-1080-NT fibrosarcoma cells. Potency, µM (highest dose often 46.1 µM), most hits filed as cytotoxic. 360,000 compounds, 1.6% hits. AID 686970. HT-1080-NT fibrosarcoma viability, CellTiter-Glo ATP luminescence, 48 h;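 further: NT is the 2HG producing partner of a matched IDH1 knockdown line; nearly all actives have a fitted effect of over 55% in size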
#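 Read-out is CellTiter-Glo luminescence after 10 minutes at room temperature, following 48 hours' compound treatment of HT-1080-NT cells (750 cells/well, RPMI, 5% FBS, 37 degrees C).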
# ELG1 DNA repair – blocks ELG1-dependent DNA repair in HEK293T cells | HEK293T ELG1-luciferase reporter, luminescence, 16 h; DNA damage induced by 5-fluorouridine | Potency, µM (top dose mostly 46.1 µM), actives largely listed as inhibitors | 330,000 compounds, 2.3% hits | AID 504467; further: nearly all actives have a fitted effect of over 55% in size
#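 DMSO vehicle served as the neutral condition. Each well held 2,000 cells given 5-fluorouridine plus compound; after 16 hr at 37 °C/5% CO2, ONE-Glo was added and luciferase measured 30 min later.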
# A number is an active result; n = inactive; u = inconclusive; x = no result given. In the library only some 19% were active in any assay of this set; here they are far more common. Unless noted, the call rests on the fitted dose curve; in most records, active means well fitted curve in the direction sought with a large enough effect; inconclusive means small, poorly fitted or top-dose-only effect, or another doubt; inactive means no such curve, though single readings can be large; an effect the other way counts as inactive or inconclusive.
SMILES,IL-1B inflam inh,DT40 TDP1 CPT,TDP1 cell noCPT,HT1080 IDH1KD tx,HT1080-NT tox,ELG1 DNA repair
CCOC(=O)c1nc(Nc2ccc(OC)cc2)c2ccccc2n1,n,u,20.6µM,n,n,n
O=C(Nc1ccc(F)cc1)C(c1cc2ccccc2o1)N1CCN(CC(=O)N2CCCC2)CC1 (stereo not drawn),n,u,n,n,n,x
Cc1ccc2cccc(NS(=O)(=O)c3ccccc3)c2n1,n,u,20.6µM,u,u,n
CCOc1nc(C#N)nc(N2CCOCC2)n1,x,u,11.2µM,x,x,x
CCN(C(=O)CSc1nnc(NCCOC)s1)c1c(N)n(Cc2ccccc2)c(=O)[nH]c1=O,n,n,n,n,n,x
CCc1nc2ccc(C(=O)NCCOc3ccc(OC)cc3)cn2c1N(CCC(C)C)CCN(C)C,-64,n,n,21µM,u,x
COc1cccc(NC(=O)c2ccc3c(c2)OCO3)c1,n,n,n,n,n,u
Cc1ccc(Cl)cc1N1C(=O)CC(Sc2ncccn2)C1=O (stereo not drawn),n,u,20.6µM,n,n,n
CCc1nc2c(OCc3ccc(OC(F)F)cc3)cccn2c1N(C)C(=O)c1ccc(OC)cc1,n,18.4µM,13µM,u,u,x
Cc1c(Br)c([N+](=O)[O-])nn1CC(=O)Nc1ccccn1,n,n,n,n,n,n
COc1ccc(C)cc1Nc1nc2cc(Cl)c(Cl)cc2nc1-n1nc(C)cc1C,x,n,n,x,x,x
O=C(CCNS(=O)(=O)c1ccc(Br)cc1)NC1CCN(Cc2ccccc2)CC1,u,u,13µM,n,n,u
c1ccc2c(c1)ncc1nncn12,x,n,n,x,x,x
COc1cc(/C=N/Nc2nc(C)cc(C)n2)ccc1O,n,n,n,n,n,x
Cc1ccc2nc(C)cc(C(=O)OCC(=O)c3ccc(Cl)c([N+](=O)[O-])c3)c2c1,-68.5,16.4µM,u,n,n,n
CCN(CC)S(=O)(=O)c1cc(NC(=O)CN2C(=O)NC3(CCCc4ccccc43)C2=O)ccc1C (stereo not drawn),u,23µM,u,n,n,u
Cn1cnc(S(=O)(=O)Nc2ccc(Cl)c(C(F)(F)F)c2)c1,n,n,n,n,n,n
CCOC(=O)[C@H]1[C@H]2COc3ccc(OC)cc3[C@@H]2N2C(=O)CN(CC3CCCO3)C(=O)[C@@]12C (stereo partly drawn),n,n,n,n,n,n
COc1ccc(-c2csc(NC(=O)CSc3nc(SC)ns3)n2)cc1,n,u,23µM,n,n,u
Cc1ccc(-n2nnnc2SCn2nnc3ccccc3c2=O)c(C)c1,n,9.2µM,8.2µM,n,n,x
Cc1c(Cl)cccc1NC(=O)C(=O)NCCc1csc(-c2ccc(C(F)(F)F)cc2)n1,x,n,n,x,x,x
CC(=O)N(CCc1ccccc1)Cc1cc2ccc(C)c(C)c2[nH]c1=O,n,n,n,n,n,u
COc1ccccc1C(=O)NC1CCSc2ccccc21 (stereo not drawn),n,u,n,n,n,n
Cc1cc(S(=O)(=O)N2CCN(c3ccc(F)cc3)CC2)ccc1-n1cnnn1,n,n,n,n,n,n
O=C(CCl)Nc1c(C(=O)Nc2ccc3c(c2)OCCO3)oc2ccccc12,-99,5.2µM,10µM,u,u,u
SMILES,IL-1B inflam inh,DT40 TDP1 CPT,TDP1 cell noCPT,HT1080 IDH1KD tx,HT1080-NT tox,ELG1 DNA repair
OC(c1ccc(Cl)cc1)c1nccc2ccccc12 (stereo not drawn),n,u,u,n,n,n
COC(=O)c1ccc2nc(-c3ccc(Cl)cc3)c(Cc3ccc(OC)cc3C)n2c1,n,u,u,n,n,x
CC(=O)C1=C(c2ccc(Cl)c(Cl)c2)N(C(C)=O)n2c(nnc2C2CCCCC2)S1,x,u,n,x,x,x
COc1ccccc1CNC(=O)CCc1c(C)nc2c(c(C)nn2-c2ccc(C)c(C)c2)c1C,x,n,n,x,x,x
CC(C)CCNc1nc(N)c([N+](=O)[O-])c(N2CCCCCC2)n1,n,u,16µM,u,u,u
O=C(CSc1nc2c([nH]c3ccccc32)c(=O)n1-c1ccccc1)Nc1cccc(C(F)(F)F)c1,x,15µM,23µM,x,x,x
COc1ccccc1/C=C(/NC(=O)c1ccccc1)C(=O)NCCCn1ccnc1,n,u,n,n,u,u
O=C(CNC(=O)c1ccc(N2CCCC2=O)cc1)Nc1ccc(F)c(F)c1F,n,n,n,n,n,n
COc1cccc(/C=N/Nc2nnc(C)n2N)c1OCc1ccccc1Cl,n,u,23.1µM,n,n,n
CCC1CN(C(=O)C2CCN(S(=O)(=O)c3c(C)noc3/C=C/c3ccccc3F)CC2)c2cc(Cl)ccc2O1 (stereo not drawn),x,n,n,x,x,x
COc1ccc(-c2csc(NC(=O)CSc3nc(C)cs3)n2)cc1,n,n,u,n,n,x
O=C(NC1CCN(Cc2ccccc2)CC1)c1cncc(Br)c1,n,u,n,n,n,n
S=C(Nc1ccc(Cl)cc1)c1nc2ccccc2s1,n,u,15µM,n,u,u
CCOC(=O)c1sc2nc(C)nc(NCc3ccccc3)c2c1C,n,10µM,21µM,n,n,23µM
COc1cccc(S(=O)(=O)N2CCN(Cc3ccc4c(c3)OCO4)CC2)c1,n,n,n,n,n,u
Clc1ccc(Nc2nc(-c3ccccc3)c3cc(Cl)ccc3n2)cc1,x,n,n,x,x,x
O=C(Cc1ccc(F)cc1)N[C@@H]1c2ccccc2CC[C@@H]1OCc1ccccc1,n,n,n,n,n,u
Cc1cc([N+](=O)[O-])ccc1NC(=O)C(C)NC1CCCCC1 (stereo not drawn),u,n,n,n,n,n
COc1ccc(CCNC(=O)[C@H](C)N2C(=O)N3CCc4c([nH]c5ccccc45)[C@@]3(C)C2=O)cc1,u,21µM,16µM,n,n,u
CCOc1ccc(NC(=O)CSc2ncc3c(n2)-c2cc(Cl)ccc2N(C)S3(=O)=O)cc1,x,n,n,x,x,x
O=C1CN(C(=O)c2ccc(S(=O)(=O)N3CCCCC3)cc2)C(c2ccc(F)cc2)c2cc(Br)ccc2N1 (stereo not drawn),x,26µM,21µM,x,x,x
CCOc1ccc(-c2nnc(SCC(=O)O)n2Cc2ccccc2)cc1,n,n,n,n,n,n
